Source: PubChem BioAssay (National Center for Advancing Translational Sciences (NCATS))
Rab9 promoter act – Rab9 promoter activation | 320,000 tested, 2.8% active | Potency, µM (top dose mostly 9.22 µM), for the others: at the highest dose activation, negative = inhibition, hits mostly activators | Huh7 Rab9 promoter-luciferase reporter, luminescence, 24 h; also: % of control where 0% means no effect; nearly all actives have a fitted effect of over 60% in size
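Stable Rab9-luc Huh7, 1500 cells/well, 2 h settle; cmpd in DMSO, 24 h, 37 °C/5% CO2; luciferase reagent 10 min RT; luminescence.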
FLuc modulator – counter-screen for miR-21 project: firefly luciferase inhibitors or activators; 360,000 tested, 6.9% active; purified FLuc, Km substrates, luminescence inhibition; Potency, µM (highest dose often 57.5 µM), for the others: top-dose activity change, negative = inhibition, usual class: inhibitors; P08659;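 also: plate controls were vehicle for no effect and reference inhibitor for full effect; nearly all actives have a fitted effect of over 55% in size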
Target sequence (P08659 whole entry, looked up): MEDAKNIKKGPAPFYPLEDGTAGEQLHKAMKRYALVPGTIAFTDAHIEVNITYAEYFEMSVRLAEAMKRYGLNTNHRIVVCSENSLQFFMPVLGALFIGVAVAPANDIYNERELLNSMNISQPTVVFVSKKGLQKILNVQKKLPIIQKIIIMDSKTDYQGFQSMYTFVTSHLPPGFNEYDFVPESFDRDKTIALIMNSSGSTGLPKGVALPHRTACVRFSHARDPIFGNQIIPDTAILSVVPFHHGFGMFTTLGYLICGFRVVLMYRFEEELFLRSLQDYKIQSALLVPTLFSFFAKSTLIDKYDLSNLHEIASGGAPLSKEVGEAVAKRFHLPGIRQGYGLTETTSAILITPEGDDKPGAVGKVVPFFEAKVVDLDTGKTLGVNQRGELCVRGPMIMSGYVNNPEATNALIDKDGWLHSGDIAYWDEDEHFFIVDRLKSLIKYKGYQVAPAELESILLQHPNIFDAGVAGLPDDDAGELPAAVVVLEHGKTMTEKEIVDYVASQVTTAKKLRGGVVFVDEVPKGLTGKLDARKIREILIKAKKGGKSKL
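Biochemical qHTS of compounds, final roughly 60 µM downward over six points, against 10 nM purified firefly luciferase using Km concentrations of substrates (10 uM D-luciferin, 10 uM ATP) in Tris acetate pH 7.5 buffer; luminescence output.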
Luc counter – Kinase-Glo luciferase inhibition (counter-screen); 200,000 tested, 0.28% active; Potency, µM (top dose mostly 38.3 µM), without a hit: at the highest dose activity change, negative = inhibition, most hits filed as inhibitors; Kinase-Glo luciferase, ATP luminescence, 8 min; Q27757; AID 1379; also: % is scaled to controls: 0 for no effect and ±100 for the full control effect; nearly all actives have a fitted effect of over 60% in size
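Kinase-Glo luciferase light output from ATP and luciferin was measured with 10 uM ATP, within the enzyme's linear range. Buffer: 50 mM imidazole pH 7.2, 50 mM KCl, 7 mM MgCl2, 0.01% Tween 20, 0.05% BSA; luminescence read after 8 min at ambient temperature.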
SMN2 splice enh – enhancers of SMN2 splice variant expression | HEK293 SMN2-luciferase splicing reporter, luminescence, 30-36 h | Potency, µM (doses to about 46.1 µM), for inactives: at the highest dose activity change, positive = activation, actives largely listed as activators | AID 1458 | 210,000 tested, 2.8% active; also: % of control where 0% means no effect; nearly all actives have a fitted effect of over 55% in size
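HEK293 cells carry an SMN2 […]–luciferase reporter in which exon 7 inclusion puts luciferase in frame. Cells were plated 10-12 h before compound addition, then incubated 30-36 h at 37C. ONE-Glo luminescence was read; sodium butyrate at 4.5 mM final served as control.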
NPC1 promoter act – activates the NPC1 promoter | Huh7 NPC1 promoter luciferase reporter, 24 h | Potency, µM (series often up to 9.22 µM), for the others: at the highest dose activation, most hits filed as activators | 320,000 tested, 2.4% active | AID 485313; also: % of control where 0% means no effect; nearly all actives have a fitted effect of over 60% in size
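Stable NPC1-promoter luciferase Huh7 line; cpd (DMSO) 24 h, 37 °C, 5% CO2; Amplite luciferase reagent 10 min RT; luminescence readout. qHTS format.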
ELG1 genotoxic – genotoxicity induction in ELG1-luciferase HEK293T cells; AID 504466; HEK293T ELG1-luciferase reporter, luminescence, 16 h; 330,000 tested, 1.3% active; Potency, µM (top dose mostly 46 µM), for inactives: at the highest dose activity change, positive = activation, actives largely listed as activators; also: % of control where 0% means no effect; nearly all actives have a fitted effect of over 60% in size
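Step 1: seed 2,000 HEK293T ELG1-luciferase cells per well. Step 2: add compound or DMSO, incubate 16 hr at 37 °C. Step 3: ONE-Glo, 30 min at room temperature, read luminescence.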
Starred values were filed as active, the others as inactive; ? = inconclusive; . = no result shown; [ ] = remark or other dose. An excerpt weighted towards active compounds, which were near 7.5% of everything screened. Calls follow the shape of the dose curve; as a rule, active = well fitted curve in the direction sought with a large enough effect; inconclusive = small, poorly fitted or top-dose-only effect, or another doubt; inactive = no such curve, though single readings can be large; an effect the other way counts as inactive or inconclusive. Potency is read from the fitted curve at half-maximal effect.

SMILES | Rab9 promoter act | FLuc modulator | Luc counter | SMN2 splice enh | NPC1 promoter act | ELG1 genotoxic
O=C(O)c1cc(NC(=O)c2ccc(Br)cc2)cc(NC(=O)c2ccc(Br)cc2)c1 | 14% | 21µM* | . | . | -6% | -5%
COc1cccc(N2CC(C(=O)Nc3nnc(SCC(=O)NC4CCCC4)s3)CC2=O)c1 (stereo not given) | 1% | 6% | . | . | -2% | 6%
O=C(N/N=C/c1ccc(OCC(=O)N2CCCCC2)cc1)c1ccccc1 | 3% | ? | -10% | ? | 1% | -3%
CC(=O)c1cccc(NC(=O)N2C3CCCC2CC(NC(=O)C2CC2)C3)c1 (stereo not given) | 2% | -2% | . | . | 1% | 3%
CC(=O)C(=Cc1cc(C)n(-c2ccccc2)c1C)C(C)=O | 2% | 19µM* | 2% | 17% | -9% | -1%
Cn1c(-c2ccc3c(c2)OCO3)cnc1NCc1ccccc1Cl | ? | 12µM* | -1% | ? | 25% | 10%
COc1ccccc1-c1nnc(NC(=O)C(C)Sc2nncn2C)s1 (stereo not given) | 14% | 19µM* | 0% | -38% | 3% | 12%
CC(C)Oc1ccc(Nc2ncnc3ccccc23)cc1 | 3.2µM* | 17µM* | -4% | 13µM* | 3.5µM* | ?
O=C(Nc1cccc(O)c1)c1cccc(NC(=O)c2cccs2)c1 | 0% | 13µM* | . | . | 15% | -12%
O=C(CN1C(=O)CCC1=O)Nc1nc(-c2nc3ccccc3s2)cs1 | 2.8µM* | 11µM* | 0% | 13µM* | ? | ?
COc1ccc2cc3c(N)c(C(=O)N4CCCC4)sc3nc2c1 | 1.4µM* | 2.7µM* | -6% | 11µM* | 1.8µM* | ?
O=C(CSc1nncn1-c1ccccc1)Nc1cc(F)ccc1F | 0% | 0% | . | . | -1% | 0%
CCc1ccccc1NC(=O)CN(Cc1ccccc1)S(=O)(=O)c1ccc(Br)cc1 | . | 6% | . | -22% | . | .
CCC(CC)c1nn2c(=O)cc(COc3ccc(NC(=O)c4cccc(C)c4)cc3)nc2s1 | . | 3% | . | 6% | . | .
CCOc1cccc(C(=O)Nc2cccc(C(C)=O)c2)c1 | 22% | ? | -1% | ? | 6% | 0%
COC(=O)c1ccccc1NCC(=O)c1ccc(OC)cc1 | 29% | ? | . | . | ? | 7%
COc1ccc(-n2nc(C(=O)NCC(=O)NC(C)C)c3ccccc3c2=O)cc1 | 1% | 1% | . | . | 2% | -4%
Cc1ccc(OCc2cc(C(=O)N3CCN(C)C[C@@H]3c3ccccc3)no2)cc1C | 2.5µM* | 21µM* | . | . | 2.8µM* | ?
O=C(CCC1CCCC1)Nc1cc(Cl)ccc1N1CCOCC1 | -4% | 1% | . | . | -5% | -1%
CCOC(=O)N1CCC(NC(=O)c2cc(-c3ccc(OC)cc3)nc3ccccc23)CC1 | 10% | 4.8µM* | . | . | -1% | -4%
COC(=O)N/N=C/c1cc(N=Nc2ccccc2Cl)ccc1O | ? | 6µM* | . | . | ? | 5%
COc1cccc(C(=O)Nc2cccc(C(C)=O)c2)c1 | ? | 21µM* | ? | . | ? | ?
Clc1cccc(-n2ncc3c(N4CCCCCC4)ncnc32)c1 | . | 1.7µM* | . | . | . | .
CC(=O)N1CCc2cc(S(=O)(=O)NCCC(=O)NC3CCCCCC3)ccc21 | 4% | 2% | . | . | 0% | -1%
Cc1ccccc1C(=O)N/N=C/c1ccsc1C | 5.6µM* | 11µM* | -8% | 16µM* | ? | ?
CC(C)OC(=O)c1cccc(C(=O)O)n1 | -1% | 0% | -5% | -9% | -6% | 0%
O=C(NCCc1cccs1)c1ccc(Cl)c(Cl)c1 | 2.2µM* | 11µM* | -1% | . | 3.2µM* | ?
COc1cccc(C(=O)NCC(=O)N/N=C/c2cccnc2)c1 | 0% | 3% | . | . | -2% | 2%
